Measured values reported in PubChem BioAssay AID1259418 (Broad Institute, 2018).
The whole screen tested about 3,400 compounds, of which about 840 (25%) were called active. Roughly 11% stayed inconclusive and do not appear here. These entries were drawn from the full list. Entries with a potency or affinity are not part of this list. A number with no mark means an inactive call.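 How the source made its calls: active means fitted half-maximal concentration of signal decrease at or below twice the sample's top tested concentration; inconclusive means flat curve between -70 and -30 percent, or poor fit; inactive means flat within 30 percent, signal rise, or potency above limit.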

assay: inhibitors of Toxoplasma growth in IFN-γ-primed HeLa – cell-based, ME49Luc, luciferase, 72 h, dose response (AID 1259418); settings: T. gondii ME49Luc in IFN-y HeLa, active compounds read low, -100% = high-dose IFN-γ control wells; at 19.5 µM unless noted

Point of comparison: `CCOCC1CC2(CCN(C(=O)COc3ccc(C)cc3)CC2)CO1` (stereo not drawn), max activity 14.2%. Against it:
- COc1ccccc1-c1nc(Cn2nnc(-c3nc(-c4ccccn4)no3)c2C)c(C)o1 — higher, 50.4%
- C=CCN1C(=O)CC[C@H]2[C@@H]1CCN2S(=O)(=O)CC — higher, 48.3%
- COCC1COCCC12CCN(C(=O)c1ccc(C)nc1)CC2 (stereo not drawn) — higher, 18.7%
- O=S(=O)(c1cccs1)N1CCC2(CC1)NCCN=C2NCc1ccccc1F — lower, -35.7%
- O=S(=O)(c1ccc(Cl)s1)N1CCC2(CC1)NCCN=C2NC1CCCC1 — lower, 13.4%
- COC[C@H]1CN(CC2CC2)C[C@@]12CCN(CCc1ccccc1)C2 — higher, 24%
- CCCN1CCc2nc(SCc3nc(-c4ccc(OC)cc4OC)oc3C)[nH]c(=O)c2C1 — higher, 66.7%
- CC1(C)C2CCC1(CS(=O)(=O)O)C(=O)/C2=C\c1ccc(/C=C2/C(=O)C3(CS(=O)(=O)O)CCC2C3(C)C)cc1 — higher, 14.9%
- CCn1c(C2CCCN(C(=O)CCN3CCCCCC3=O)C2)nn(C)c1=O (stereo not drawn) — higher, 20.9%
- CN1C(=O)CCc2cc(NC(=O)c3ccnn3C)ccc21 — higher, 26.8%
- CC1CCCCN1CCNS(=O)(=O)c1cc(-c2nc(C(C)(C)C)cs2)cs1 (stereo not drawn) — lower, -20.5%
- COc1ccc(-c2nc(N3CCC(Cc4ccccc4)CC3)c3ccccc3n2)cc1 — higher, 16.4%
- CN1C(=O)CCc2cc(NC(=O)C3CCCO3)ccc21 (stereo not drawn) — higher, 17.1%
- COc1cccc(-c2nc(CN(c3ccc(C)cc3)S(=O)(=O)c3cccs3)c(C)o2)c1OC — lower, 2.85%
- COc1ccc(N(Cc2nc(-c3ccccc3)oc2C)S(=O)(=O)c2cccs2)cc1 — higher, 14.6%
- CN1[C@H](CO)[C@@H]2c3ccccc3N(C(=O)C3CCCCC3)C[C@@H]21 — higher, 65.5%
- CC(C)n1c(C(=O)Nc2cccc(F)c2)nc2c1CCN(Cc1ccccc1)C2 — lower, 12.5%
- CCN1Cc2c(C(=O)Nc3ccc(C)cc3)ncn2-c2ccccc2S1(=O)=O — lower, 5.65%

Point of comparison: `Cc1ccc(C)c(-c2coc(-c3ccc(NC(=O)Nc4ccccc4)cc3)n2)c1`, max activity 17.8% [at 0.16 µM]. Against it:
- Cc1ccc(CSc2ccc(-c3sc(-c4ccc(F)cc4)nc3C)nn2)cc1 — lower, 12.3% [at 0.16 µM]
- O=C(Nc1ccc(-c2nc(-c3ccccc3)co2)cc1)Nc1ccc2c(c1)OCO2 — higher, 19.1% [at 0.16 µM]
- Cc1cccc(-c2nc(CSc3nc4c(c(=O)[nH]3)CN(Cc3ccc(Cl)cc3)CC4)c(C)o2)c1 — higher, 23.2% [at 0.16 µM]
- CCc1ccc(S(=O)(=O)N2CCC3(CC2)NCCN=C3NCc2ccccc2OC)cc1 — lower, 11.2% [at 0.16 µM]
- COc1ccc(-c2nc(Nc3ccc(C)c(C)c3)c3ccccc3n2)cc1 — higher, 21.6% [at 0.16 µM]
- CCOC(=O)C1CCCN(S(=O)(=O)c2cc(-c3nc(C)c(C)s3)sc2C)C1 (stereo not drawn) — lower, 14.9% [at 0.16 µM]
- COc1ccccc1-c1nc(Cn2nnc(-c3nc(-c4ccc(SC)cc4)no3)c2C)c(C)o1 — lower, 10.9% [at 0.16 µM]

Point of comparison: `Cc1nc(CCNC(=O)[C@H]2CCCN2S(=O)(=O)c2ccc(C(C)(C)C)cc2)cs1`, max activity 7.93% [at 5 µM]. Against it:
- Cc1cc(C)c2c(=O)n(Cc3nc(-c4ccc(C(C)C)cc4)oc3C)c(=O)n(-c3ccccc3)c2n1 — lower, -13.2% [at 5 µM]

Point of comparison: `O=C(NCCc1c[nH]c2ccccc12)C1CCN(c2ncnc3c2oc2ccccc23)CC1`, max activity 11.9% [at 0.68 µM]. Against it:
- CCCN1CCc2nc(SCc3nc(-c4cccc(Cl)c4)oc3C)[nH]c(=O)c2C1 — lower, 10.2% [at 0.68 µM]
- CCn1nnc2c(NCCSc3c[nH]c4ccccc34)ncnc21 — lower, -13.5% [at 0.68 µM]
- COc1ccccc1CNC1=NCCNC12CCN(S(=O)(=O)c1cccs1)CC2 — lower, -16.5% [at 0.68 µM]
- Cc1ccc(-c2coc(-c3ccc(NC(=O)Cc4cccs4)cc3)n2)cc1 — lower, -53.8% [at 0.68 µM]
- COc1ccc(CC(=O)N2CCC3(CC2)Nc2ccc(C)c(C)c2-n2cccc23)cc1OC — lower, 11.1% [at 0.68 µM]

Point of comparison: `CCCCC(=O)N1CCC(C(=O)NCCc2csc(-c3ccccc3)n2)CC1`, max activity 6.78% [at 2.6 µM]. Against it:
- Cc1ccc(NC(=O)N2CCc3nc(-c4ccccc4)sc3C2)cc1C — lower, -7.49% [at 2.6 µM]

Point of comparison: `Cc1ccccc1NC(=O)CN1CCC2(CC1)N=C(c1ccc(Cl)cc1)C(=O)N2`, max activity -13.7% [at 1.35 µM]. Against it:
- Cc1cccc(-c2nc(Cn3nnc(-c4nc(-c5cccc(C(F)(F)F)c5)no4)c3C)c(C)o2)c1 — higher, 8.75% [at 1.35 µM]
- COc1ccc(-n2ncc3c(NC4CCCCCCCCCCC4)ncnc32)cc1 — higher, 21.4% [at 1.35 µM]
- CCOc1ccc(NC(=O)Nc2ccc(-c3nc(-c4cc(C)ccc4C)co3)cc2)cc1 — higher, -9.48% [at 1.35 µM]

Point of comparison: `CCc1nc(OCC(=O)Nc2ccc3c(c2)OCO3)c2ccccc2n1`, max activity 23.2% [at 10 µM]. Against it:
- COc1ccc(-c2nc(N3CCN(c4ccc(F)cc4)CC3)c3ccccc3n2)cc1 — lower, 13.7% [at 10 µM]
- Cc1cc2cc(CNc3ncnc4c3nnn4C)ccc2[nH]1 — lower, 9.49% [at 10 µM]
- CCOc1ccc(N(Cc2nc(-c3ccccc3OCC)oc2C)S(=O)(=O)c2cccs2)cc1 — lower, 8.57% [at 10 µM]

Point of comparison: `COc1ccc(C)cc1NC(=O)Nc1ccc(-c2nc(-c3cccc(Br)c3)co2)cc1`, max activity -11.7% [at 0.35 µM]. Against it:
- COc1cccc(CNC2=NCCNC23CCN(S(=O)(=O)c2ccc(C(C)C)cc2)CC3)c1 — lower, -13.5% [at 0.35 µM]
- COc1ccc2c(c1)NC1(CCN(C(=O)c3ccc(C(C)(C)C)cc3)CC1)c1cccn1-2 — higher, -6.3% [at 0.35 µM]
